Anthrax LF prot = Bacillus anthracis LF protease inhibitors, primary screen, biochemical, multiplex microsphere, MLPCN library | 360,000 tested, 0.12% active | inhibition, % at 10 µM | Lethal factor (Bacillus anthracis), P15917 | multiplex microsphere protease cleavage assay; note: plate controls were buffer without enzyme for full effect and enzyme alone for no effect
MazEF act = activators of E. coli MazEF toxin-antitoxin RNase, primary screen, biochemical, fluorescence, uHTS | Endoribonuclease toxin MazF (Escherichia coli (strain K12)), P0AE70 | FAM/BHQ RNA-DNA oligo cleavage fluorescence, 5 h | activation, % at 20 µM | 350,000 tested, 0.32% active | AID 504720, 2011; in the data active = activation above about 50%
Target sequence (P0AE70 whole entry, looked up): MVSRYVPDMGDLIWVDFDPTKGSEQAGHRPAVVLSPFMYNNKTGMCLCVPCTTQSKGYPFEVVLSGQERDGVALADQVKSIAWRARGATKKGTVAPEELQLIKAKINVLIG
Bead autofluor = flagged as autofluorescent in microsphere protease counterscreen; compound autofluorescence counterscreen, microsphere flow cytometry; hits give high values; fluorescence intensity (no concentration beside the values); 360,000 tested, 3.1% active; AID 624483; in the data active = fluorescence intensity above about 16000; inconclusive = no clear call, values can overlap the other calls
BoNT-A LC inh2 = BoNT/A light chain protease inhibitors, primary screen, biochemical, flow cytometry, MLPCN library. 360,000 tested, 0.17% active. multiplex microsphere protease substrate cleavage. inhibition, % at 10 µM. AID 588499, 2011; note: plate controls were buffer without enzyme for full effect and enzyme alone for no effect
BoNT F protease = BoNT/F light chain protease inhibitors, primary screen, biochemical, flow cytometry, MLPCN library; Botulinum neurotoxin type F light chain protease (Clostridium botulinum); Multiplex microsphere protease cleavage assay; inhibition, % at 10 µM; 360,000 tested, 0.22% active; AID 588497, 2011; in the data active = inhibition above about 35%, passing the limit was not always enough; inconclusive = no clear call, values can overlap the other calls; note: plate controls were buffer without enzyme for full effect and enzyme alone for no effect
The depositor's hits bear a star. Rows were chosen to be rich in hits. Some 3.7% of all compounds tested hit in one or more screens of this group. Cut-off read from the data, not from the text of the source, unless noted: active = inhibition above about 30%; inconclusive = no clear call, values can overlap the other calls; inactive = below that.

Results for N#CC1=C(N)Oc2n[nH]c(-c3ccccc3)c2C1c1cccc(OC(=O)N2CCOCC2)c1 (stereo unspecified) ?
Anthrax LF prot: -4; MazEF act: 7; Bead autofluor: 16755*; BoNT-A LC inh2: -2; BoNT F protease: -6

Results for Cn1c(N)c(C(=O)CSc2n[nH]c(-c3ccccc3)n2)c(=O)n(C)c1=O ?
Anthrax LF prot: -1; MazEF act: -1; Bead autofluor: 3915; BoNT-A LC inh2: 0; BoNT F protease: 2

Results for COc1ccccc1CC(=O)Nc1ccc(S(=O)(=O)N2CCCCC2)cc1 ?
Anthrax LF prot: -11; MazEF act: 9; Bead autofluor: 4278; BoNT-A LC inh2: 0; BoNT F protease: 6

What do the screens show for `COc1ccc(Cn2c(C)cc3c(c2=O)C(c2cccs2)C(C#N)=C(N)O3)cc1OC` (stereo unspecified)?
Anthrax LF prot: -17; MazEF act: 0; Bead autofluor: 16938*; BoNT-A LC inh2: 15; BoNT F protease: 20

What do the screens show for `O=C1Nc2ccccc2/C1=C/c1cnc(-c2ccccc2)[nH]1`?
MazEF act: 98*

How did CC1(C(=O)NS(=O)(=O)c2cccc(Cl)c2)CCN1C(=O)C1(c2ccc(Cl)cc2)CCC1 (stereo unspecified) do in these assays?
Anthrax LF prot: -3; Bead autofluor: 3550; BoNT-A LC inh2: 0; BoNT F protease: 1

What do the screens show for `C[C@@H]1CN([C@H](C)CO)C(=O)CCCn2nncc2CO[C@H]1CN(C)S(=O)(=O)c1ccc(C#N)cc1`?
Anthrax LF prot: 2; MazEF act: 11; Bead autofluor: 3905; BoNT-A LC inh2: 0; BoNT F protease: -6

What do the screens show for `CCOC(=O)C1NC(=O)CC1c1ccccc1` (stereo unspecified)?
Anthrax LF prot: 5; MazEF act: -13; Bead autofluor: 4148; BoNT-A LC inh2: 0; BoNT F protease: -5

How did CC(C)n1c(=O)c2ccccc2n1Cc1cn(Cc2cccs2)nn1 do in these assays?
Anthrax LF prot: 2; Bead autofluor: 4242; BoNT-A LC inh2: 0; BoNT F protease: 0

What do the screens show for `COc1cc(C2CC(=O)c3cnc(NC(=O)COc4ccccc4)nc3C2)cc(OC)c1OC` (stereo unspecified)?
Anthrax LF prot: -2; MazEF act: 11; Bead autofluor: 21520*; BoNT-A LC inh2: 4; BoNT F protease: 6

What do the screens show for `CCC(C)NC(=O)c1c(N)n(CCCOC)c2nc3ccccc3nc12` (stereo unspecified)?
Anthrax LF prot: -12; MazEF act: 10; Bead autofluor: 17608*; BoNT-A LC inh2: 8; BoNT F protease: 6

Results for O=C1NC[C@H](CCCCN2CCN(CCc3ccc(O)cc3)C(=O)C2=O)N(CCC2CCCCC2)C1=O ?
Anthrax LF prot: 0; Bead autofluor: 5051; BoNT-A LC inh2: -1; BoNT F protease: -8

Results for CN(C)S(=O)(=O)N(CC(=O)Nc1ccc2ccccc2c1)c1ccccc1 ?
Anthrax LF prot: -2; MazEF act: -4; Bead autofluor: 3083; BoNT-A LC inh2: -1; BoNT F protease: -20

What do the screens show for `O=C(CCC(=O)OCC(F)(F)C(F)F)Nc1ccc(Cl)cc1`?
Anthrax LF prot: -13; MazEF act: -2; Bead autofluor: 17876*; BoNT-A LC inh2: inconclusive; BoNT F protease: 6

How did COC(=O)n1c(=O)oc2ccc(S(=O)(=O)N3CCCCC3)cc21 do in these assays?
Anthrax LF prot: -7; MazEF act: 1; Bead autofluor: 4974; BoNT-A LC inh2: 0; BoNT F protease: 2

Results for O=C(Nc1ccccc1N1CCCCC1)c1cccs1 ?
Anthrax LF prot: -3; MazEF act: -6; Bead autofluor: 24609*; BoNT-A LC inh2: -3; BoNT F protease: -5

How did CCCNC(=O)C1CCN(c2nc(C)cc(C)n2)CC1 do in these assays?
Anthrax LF prot: 1; MazEF act: 6; Bead autofluor: 4400; BoNT-A LC inh2: 1; BoNT F protease: 9

Results for CCn1cc(C(=O)c2cccs2)c2ccccc21 ?
Anthrax LF prot: -9; MazEF act: 1; Bead autofluor: 16945*; BoNT-A LC inh2: -4; BoNT F protease: -4

How did CCCCOc1ccc(Cl)cc1CSc1n[nH]c(C)n1 do in these assays?
Anthrax LF prot: -1; MazEF act: 0; Bead autofluor: 10757; BoNT-A LC inh2: -1; BoNT F protease: -3

From PubChem BioAssay
